# Experimental data published in publication PMC7862700, “An all-to-all approach to the identification of sequence-specific readers for epigenetic DNA modifications on cytosine”.
# Columns and labels:
# Assay in all cases: DAPPL (digital affinity profiling via proximity ligation, sequencing); 10 mM Tris-HCl pH 7.5, 50 mM NaCl, 1 mM DTT, 4% glycerol, room temperature, 30 min; GST-TFs on glutathione beads, 16-mer random dsDNA library, 0.1% formaldehyde crosslink after washing; high values mean tight binding
# [1] = target: T1, FLI1 (Homo sapiens, UniProt Q01543 1-452); conditions: protein: recombinant; tags: N-terminal GST; dsDNA, one strand shown
# T1 sequence: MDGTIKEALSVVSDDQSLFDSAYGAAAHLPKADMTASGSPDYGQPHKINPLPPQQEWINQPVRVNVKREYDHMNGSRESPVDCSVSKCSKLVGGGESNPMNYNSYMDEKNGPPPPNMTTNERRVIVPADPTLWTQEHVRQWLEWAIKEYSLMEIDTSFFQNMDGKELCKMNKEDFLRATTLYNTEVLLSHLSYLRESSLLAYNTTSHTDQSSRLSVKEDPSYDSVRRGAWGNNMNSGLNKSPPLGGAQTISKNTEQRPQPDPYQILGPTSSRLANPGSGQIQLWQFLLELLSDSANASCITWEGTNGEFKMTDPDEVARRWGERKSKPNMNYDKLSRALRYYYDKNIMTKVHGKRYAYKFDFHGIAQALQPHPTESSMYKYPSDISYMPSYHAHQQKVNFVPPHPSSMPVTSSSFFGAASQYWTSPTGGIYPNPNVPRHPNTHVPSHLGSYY
# Procedure, shortened: (§1)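 Human transcription factors were made in yeast as GST fusions, captured on glutathione beads and barcoded with DNA. With a tag-only sample included, the pool was incubated with 200 nmole of a random double-stranded 16-mer DNA library in Tris/NaCl/DTT/glycerol buffer at room temperature for 30 min, then crosslinked with 0.1% formaldehyde after washing, ligated by proximity, amplified and sequenced. For binding signal, each hexamer's read frequency for a factor is divided by its frequency for the tag-only sample.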
# [2] = target: T2, ELK1 (Homo sapiens, UniProt P19419 1-428); conditions: protein: recombinant; tags: N-terminal GST; dsDNA, one strand shown
# T2 sequence: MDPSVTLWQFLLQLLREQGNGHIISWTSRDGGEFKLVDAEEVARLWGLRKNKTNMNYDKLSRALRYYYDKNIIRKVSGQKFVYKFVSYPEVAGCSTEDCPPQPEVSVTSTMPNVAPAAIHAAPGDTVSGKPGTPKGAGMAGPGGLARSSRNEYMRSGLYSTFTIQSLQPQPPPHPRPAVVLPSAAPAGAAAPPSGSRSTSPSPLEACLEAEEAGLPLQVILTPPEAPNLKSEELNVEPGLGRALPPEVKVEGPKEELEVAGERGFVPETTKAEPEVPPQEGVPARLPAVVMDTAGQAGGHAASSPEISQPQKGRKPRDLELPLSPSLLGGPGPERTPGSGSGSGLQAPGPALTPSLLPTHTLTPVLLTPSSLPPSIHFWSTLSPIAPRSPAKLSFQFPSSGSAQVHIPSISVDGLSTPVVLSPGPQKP
# Procedure, shortened: as §1
# [3] = target: T3, GABPA (Homo sapiens, UniProt Q06546 1-454); conditions: protein: recombinant; tags: N-terminal GST; dsDNA, one strand shown
# T3 sequence: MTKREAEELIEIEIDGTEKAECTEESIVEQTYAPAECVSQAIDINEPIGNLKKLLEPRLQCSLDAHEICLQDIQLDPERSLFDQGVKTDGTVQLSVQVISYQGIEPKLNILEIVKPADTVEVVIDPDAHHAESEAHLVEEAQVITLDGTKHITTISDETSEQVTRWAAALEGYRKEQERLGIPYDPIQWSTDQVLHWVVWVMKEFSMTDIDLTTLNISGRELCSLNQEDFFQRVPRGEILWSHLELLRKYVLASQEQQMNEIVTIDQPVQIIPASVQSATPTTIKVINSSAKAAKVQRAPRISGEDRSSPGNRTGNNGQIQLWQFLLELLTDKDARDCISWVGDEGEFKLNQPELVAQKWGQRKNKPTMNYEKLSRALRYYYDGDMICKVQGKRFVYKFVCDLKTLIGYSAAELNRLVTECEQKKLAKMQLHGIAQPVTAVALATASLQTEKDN
# Procedure, shortened: as §1
# [4] = target: T4, ERG (Homo sapiens, UniProt P11308 1-479); conditions: protein: recombinant; tags: N-terminal GST; dsDNA, one strand shown
# T4 sequence: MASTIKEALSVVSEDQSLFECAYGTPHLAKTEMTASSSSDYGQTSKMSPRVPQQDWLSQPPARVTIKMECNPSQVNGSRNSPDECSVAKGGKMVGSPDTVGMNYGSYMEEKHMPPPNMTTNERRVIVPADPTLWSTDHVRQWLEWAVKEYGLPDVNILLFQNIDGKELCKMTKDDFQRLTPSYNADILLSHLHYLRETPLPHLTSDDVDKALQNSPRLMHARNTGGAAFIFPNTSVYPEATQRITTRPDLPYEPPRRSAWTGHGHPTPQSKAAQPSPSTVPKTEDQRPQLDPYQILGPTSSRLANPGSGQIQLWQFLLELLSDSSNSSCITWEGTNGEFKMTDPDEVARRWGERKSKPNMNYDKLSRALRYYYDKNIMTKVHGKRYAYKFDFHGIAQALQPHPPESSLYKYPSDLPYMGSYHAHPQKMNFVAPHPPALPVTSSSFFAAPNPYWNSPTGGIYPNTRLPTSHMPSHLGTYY
# Procedure, shortened: as §1
# [5] = target: ELF1 (Homo sapiens, UniProt P32519 1-619); conditions: protein: recombinant; tags: N-terminal GST; dsDNA, one strand shown
# Procedure, shortened: as §1
# [6] = target: T5, EHF (Homo sapiens, UniProt Q9NZC4 1-300); conditions: protein: recombinant; tags: N-terminal GST; dsDNA, one strand shown
# T5 sequence: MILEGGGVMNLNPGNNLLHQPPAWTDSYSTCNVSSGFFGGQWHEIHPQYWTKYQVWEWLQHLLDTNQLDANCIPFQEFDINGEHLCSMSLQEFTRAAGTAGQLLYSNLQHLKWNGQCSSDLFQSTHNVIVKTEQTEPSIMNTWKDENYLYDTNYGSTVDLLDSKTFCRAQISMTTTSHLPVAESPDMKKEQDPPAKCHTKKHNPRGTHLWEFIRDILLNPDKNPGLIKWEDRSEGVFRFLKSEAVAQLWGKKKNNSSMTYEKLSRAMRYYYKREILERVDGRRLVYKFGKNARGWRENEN
# Procedure, shortened: as §1
# [7] = target: SPI1 (Homo sapiens, UniProt P17947 1-270); conditions: protein: recombinant; tags: N-terminal GST; dsDNA, one strand shown
# Procedure, shortened: as §1
# [8] = target: SPIB (Homo sapiens, UniProt Q01892 1-262); conditions: protein: recombinant; tags: N-terminal GST; dsDNA, one strand shown
# Procedure, shortened: as §1
# [9] = target: T6, ELK3 (Homo sapiens, UniProt P41970 1-407); conditions: protein: recombinant; tags: N-terminal GST; dsDNA, one strand shown
# T6 sequence: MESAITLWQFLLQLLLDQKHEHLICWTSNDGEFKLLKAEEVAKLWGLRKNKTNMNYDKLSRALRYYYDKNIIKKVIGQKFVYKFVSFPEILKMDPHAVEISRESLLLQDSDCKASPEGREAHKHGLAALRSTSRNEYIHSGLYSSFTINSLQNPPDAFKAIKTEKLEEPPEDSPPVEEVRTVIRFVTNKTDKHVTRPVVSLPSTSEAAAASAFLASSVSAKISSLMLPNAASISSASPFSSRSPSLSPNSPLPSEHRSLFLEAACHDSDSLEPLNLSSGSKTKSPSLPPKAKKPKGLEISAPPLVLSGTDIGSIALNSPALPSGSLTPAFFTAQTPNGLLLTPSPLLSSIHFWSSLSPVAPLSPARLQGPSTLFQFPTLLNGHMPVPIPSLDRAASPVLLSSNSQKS
# Procedure, shortened: as §1
# [10] = target: T7, FEV (Homo sapiens, UniProt Q99581 1-238); conditions: protein: recombinant; tags: N-terminal GST; dsDNA, one strand shown
# T7 sequence: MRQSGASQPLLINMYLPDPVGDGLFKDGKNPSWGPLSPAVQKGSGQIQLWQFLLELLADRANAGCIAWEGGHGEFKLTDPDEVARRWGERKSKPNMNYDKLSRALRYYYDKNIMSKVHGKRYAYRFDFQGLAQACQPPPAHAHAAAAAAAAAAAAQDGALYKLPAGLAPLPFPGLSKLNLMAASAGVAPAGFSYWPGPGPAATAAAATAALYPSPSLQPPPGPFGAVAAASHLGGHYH
# Procedure, shortened: as §1
# [11] = target: ETV5 (Homo sapiens, UniProt P41161 1-510); conditions: protein: recombinant; tags: N-terminal GST; dsDNA, one strand shown
# Procedure, shortened: as §1
# [12] = target: HSF1 (Homo sapiens, UniProt Q00613 1-529); conditions: protein: recombinant; tags: N-terminal GST; chain copies: 3; dsDNA, one strand shown
# Procedure, shortened: as §1
# [13] = target: T8, SPIC (Homo sapiens, UniProt Q8N5J4 1-248); conditions: protein: recombinant; tags: N-terminal GST; dsDNA, one strand shown
# T8 sequence: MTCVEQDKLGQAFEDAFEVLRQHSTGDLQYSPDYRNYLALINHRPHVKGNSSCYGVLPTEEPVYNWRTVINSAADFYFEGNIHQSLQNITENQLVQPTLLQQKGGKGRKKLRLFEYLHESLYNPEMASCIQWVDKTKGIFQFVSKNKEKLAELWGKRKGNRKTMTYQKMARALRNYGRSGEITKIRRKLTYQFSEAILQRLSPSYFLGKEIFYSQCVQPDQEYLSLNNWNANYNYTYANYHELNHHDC
# Procedure, shortened: as §1
# [14] = target: ELF4 (Homo sapiens, UniProt Q99607 1-663); conditions: protein: recombinant; tags: N-terminal GST; dsDNA, one strand shown
# Procedure, shortened: as §1
# [15] = target: T9, ELK4 (Homo sapiens, UniProt P28324-2 1-405); conditions: protein: recombinant; tags: N-terminal GST; dsDNA, one strand shown
# T9 sequence: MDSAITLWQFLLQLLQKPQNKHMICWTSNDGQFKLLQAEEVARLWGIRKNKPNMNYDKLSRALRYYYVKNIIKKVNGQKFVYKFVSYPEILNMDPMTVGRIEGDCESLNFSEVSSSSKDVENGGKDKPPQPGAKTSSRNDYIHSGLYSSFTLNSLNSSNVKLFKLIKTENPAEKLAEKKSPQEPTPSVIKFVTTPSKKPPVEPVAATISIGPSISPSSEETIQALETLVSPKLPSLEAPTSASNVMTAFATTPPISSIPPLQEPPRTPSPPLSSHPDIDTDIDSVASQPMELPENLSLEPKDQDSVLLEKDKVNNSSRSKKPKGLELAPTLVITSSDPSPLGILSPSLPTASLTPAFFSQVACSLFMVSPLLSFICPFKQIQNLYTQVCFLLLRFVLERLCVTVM
# Procedure, shortened: as §1
# [16] = target: T10, ETV2 (Homo sapiens, UniProt O00321 1-342); conditions: protein: recombinant; tags: N-terminal GST; dsDNA, one strand shown
# T10 sequence: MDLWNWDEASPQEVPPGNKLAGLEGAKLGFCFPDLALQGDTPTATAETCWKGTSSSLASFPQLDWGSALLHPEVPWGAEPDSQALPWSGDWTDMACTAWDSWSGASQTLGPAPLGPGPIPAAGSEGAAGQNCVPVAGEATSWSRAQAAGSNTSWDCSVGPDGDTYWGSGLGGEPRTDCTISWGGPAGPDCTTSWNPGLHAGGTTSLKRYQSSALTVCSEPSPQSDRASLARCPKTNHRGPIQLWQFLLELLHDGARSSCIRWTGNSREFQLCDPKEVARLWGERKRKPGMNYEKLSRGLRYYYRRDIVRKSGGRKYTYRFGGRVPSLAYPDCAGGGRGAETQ
# Procedure, shortened: as §1
# [17] = target: T11, ELF3 (Homo sapiens, UniProt P78545 1-371); conditions: protein: recombinant; tags: N-terminal GST; dsDNA, one strand shown
# T11 sequence: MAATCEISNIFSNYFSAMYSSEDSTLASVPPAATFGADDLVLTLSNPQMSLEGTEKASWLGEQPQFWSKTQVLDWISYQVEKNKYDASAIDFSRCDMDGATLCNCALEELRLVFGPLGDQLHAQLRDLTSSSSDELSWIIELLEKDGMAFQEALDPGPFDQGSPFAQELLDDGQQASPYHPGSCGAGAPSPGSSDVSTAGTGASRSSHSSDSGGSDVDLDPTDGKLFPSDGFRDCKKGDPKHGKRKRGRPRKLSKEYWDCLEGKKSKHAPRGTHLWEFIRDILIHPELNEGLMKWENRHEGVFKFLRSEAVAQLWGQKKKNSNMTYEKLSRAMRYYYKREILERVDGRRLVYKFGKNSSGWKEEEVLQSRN
# Procedure, shortened: as §1
# [18] = target: CRX (Homo sapiens, UniProt O43186 1-299); conditions: protein: recombinant; tags: N-terminal GST; dsDNA, one strand shown
# Procedure, shortened: as §1
# [19] = target: ETV1 (Homo sapiens, UniProt P50549 1-477); conditions: protein: recombinant; tags: N-terminal GST; dsDNA, one strand shown
# Procedure, shortened: as §1
# ELF4, sequence (Q99607 whole entry): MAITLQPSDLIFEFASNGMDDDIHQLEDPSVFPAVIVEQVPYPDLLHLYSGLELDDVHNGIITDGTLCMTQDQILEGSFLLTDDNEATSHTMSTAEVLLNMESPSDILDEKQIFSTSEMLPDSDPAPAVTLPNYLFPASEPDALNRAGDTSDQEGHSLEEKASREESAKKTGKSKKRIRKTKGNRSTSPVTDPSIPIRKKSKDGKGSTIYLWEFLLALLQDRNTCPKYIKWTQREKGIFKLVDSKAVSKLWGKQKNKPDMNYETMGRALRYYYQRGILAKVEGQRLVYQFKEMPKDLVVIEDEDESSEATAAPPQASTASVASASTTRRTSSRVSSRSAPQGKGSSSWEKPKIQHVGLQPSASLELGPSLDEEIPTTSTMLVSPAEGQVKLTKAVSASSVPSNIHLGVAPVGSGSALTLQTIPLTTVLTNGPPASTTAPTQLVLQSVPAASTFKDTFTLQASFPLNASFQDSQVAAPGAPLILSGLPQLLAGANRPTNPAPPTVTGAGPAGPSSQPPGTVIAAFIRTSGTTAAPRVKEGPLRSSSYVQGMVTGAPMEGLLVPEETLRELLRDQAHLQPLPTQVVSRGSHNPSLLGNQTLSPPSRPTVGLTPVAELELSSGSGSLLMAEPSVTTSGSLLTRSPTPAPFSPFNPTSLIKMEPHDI
# HSF1, sequence (Q00613 whole entry): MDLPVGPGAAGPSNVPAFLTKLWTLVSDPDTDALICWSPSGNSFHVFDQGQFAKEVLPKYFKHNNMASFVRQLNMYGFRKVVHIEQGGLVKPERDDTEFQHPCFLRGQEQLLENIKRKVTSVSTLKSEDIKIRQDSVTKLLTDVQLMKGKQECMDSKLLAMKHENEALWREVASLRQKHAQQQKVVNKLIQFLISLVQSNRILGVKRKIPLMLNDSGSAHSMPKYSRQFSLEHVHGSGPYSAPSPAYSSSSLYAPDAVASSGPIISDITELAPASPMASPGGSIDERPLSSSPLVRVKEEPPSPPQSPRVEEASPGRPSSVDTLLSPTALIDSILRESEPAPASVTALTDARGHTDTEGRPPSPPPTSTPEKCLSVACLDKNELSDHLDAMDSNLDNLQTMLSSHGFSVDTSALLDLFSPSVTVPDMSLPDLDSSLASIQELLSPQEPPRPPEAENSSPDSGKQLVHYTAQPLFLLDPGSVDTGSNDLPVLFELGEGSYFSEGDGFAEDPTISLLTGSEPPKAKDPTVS
# CRX, sequence (O43186 whole entry): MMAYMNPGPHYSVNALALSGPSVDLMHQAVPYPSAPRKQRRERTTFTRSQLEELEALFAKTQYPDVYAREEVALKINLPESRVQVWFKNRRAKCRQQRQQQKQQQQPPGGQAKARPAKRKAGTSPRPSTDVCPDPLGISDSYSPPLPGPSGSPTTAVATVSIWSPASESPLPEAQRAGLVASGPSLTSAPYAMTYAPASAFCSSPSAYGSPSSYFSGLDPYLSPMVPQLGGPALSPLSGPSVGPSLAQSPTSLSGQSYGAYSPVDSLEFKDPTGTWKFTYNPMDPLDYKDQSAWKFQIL
# ETV5, sequence (P41161 whole entry): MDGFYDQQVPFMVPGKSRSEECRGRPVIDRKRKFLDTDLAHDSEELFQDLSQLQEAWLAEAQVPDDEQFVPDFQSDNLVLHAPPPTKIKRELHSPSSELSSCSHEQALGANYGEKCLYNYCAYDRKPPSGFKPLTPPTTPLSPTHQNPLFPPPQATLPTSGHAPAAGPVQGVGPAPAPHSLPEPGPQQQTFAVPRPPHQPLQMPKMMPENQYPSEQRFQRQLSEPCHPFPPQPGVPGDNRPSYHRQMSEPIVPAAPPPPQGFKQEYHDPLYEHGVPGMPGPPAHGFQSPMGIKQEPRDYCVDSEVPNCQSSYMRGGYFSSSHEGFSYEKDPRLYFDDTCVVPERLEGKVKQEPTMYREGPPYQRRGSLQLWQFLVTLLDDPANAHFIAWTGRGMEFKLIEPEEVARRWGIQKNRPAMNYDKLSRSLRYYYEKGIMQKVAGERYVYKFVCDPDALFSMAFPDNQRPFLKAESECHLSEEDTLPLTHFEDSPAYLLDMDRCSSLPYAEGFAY
# ELF1, sequence (P32519 whole entry): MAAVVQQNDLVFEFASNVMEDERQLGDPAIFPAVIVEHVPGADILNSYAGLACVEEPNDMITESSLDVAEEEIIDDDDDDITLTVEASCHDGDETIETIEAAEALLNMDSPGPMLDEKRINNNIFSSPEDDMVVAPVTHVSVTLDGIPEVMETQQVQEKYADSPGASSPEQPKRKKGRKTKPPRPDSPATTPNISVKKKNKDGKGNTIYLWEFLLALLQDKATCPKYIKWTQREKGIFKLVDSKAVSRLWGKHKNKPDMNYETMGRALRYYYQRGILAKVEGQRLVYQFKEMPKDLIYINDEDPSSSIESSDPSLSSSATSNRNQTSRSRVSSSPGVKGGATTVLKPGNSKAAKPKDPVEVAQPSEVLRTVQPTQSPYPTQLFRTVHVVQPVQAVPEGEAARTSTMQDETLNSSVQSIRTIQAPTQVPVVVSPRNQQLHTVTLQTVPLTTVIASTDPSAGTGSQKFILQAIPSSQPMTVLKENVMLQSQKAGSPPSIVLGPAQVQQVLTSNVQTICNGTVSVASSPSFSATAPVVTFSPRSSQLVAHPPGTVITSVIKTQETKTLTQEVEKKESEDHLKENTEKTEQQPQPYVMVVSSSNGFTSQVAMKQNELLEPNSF
# SPIB, sequence (Q01892 whole entry): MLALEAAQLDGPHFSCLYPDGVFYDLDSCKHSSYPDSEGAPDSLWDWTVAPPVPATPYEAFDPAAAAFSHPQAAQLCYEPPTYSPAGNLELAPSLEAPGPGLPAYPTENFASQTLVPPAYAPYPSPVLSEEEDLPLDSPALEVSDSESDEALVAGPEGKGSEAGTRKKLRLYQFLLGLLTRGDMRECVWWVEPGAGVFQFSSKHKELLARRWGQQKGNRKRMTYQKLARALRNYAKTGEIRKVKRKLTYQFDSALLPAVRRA
# ETV1, sequence (P50549 whole entry): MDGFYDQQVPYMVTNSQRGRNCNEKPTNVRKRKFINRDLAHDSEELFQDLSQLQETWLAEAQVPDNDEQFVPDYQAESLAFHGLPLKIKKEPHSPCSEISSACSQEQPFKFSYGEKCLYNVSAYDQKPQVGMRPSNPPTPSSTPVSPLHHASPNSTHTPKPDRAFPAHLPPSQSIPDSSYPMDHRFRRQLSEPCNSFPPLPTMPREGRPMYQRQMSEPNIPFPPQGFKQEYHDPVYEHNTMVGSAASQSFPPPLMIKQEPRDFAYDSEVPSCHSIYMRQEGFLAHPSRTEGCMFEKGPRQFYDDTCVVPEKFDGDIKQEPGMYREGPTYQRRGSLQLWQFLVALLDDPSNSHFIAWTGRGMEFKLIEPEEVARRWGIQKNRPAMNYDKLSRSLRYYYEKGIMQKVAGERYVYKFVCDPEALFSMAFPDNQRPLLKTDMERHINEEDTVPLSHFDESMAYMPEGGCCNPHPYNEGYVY
sequence,measurement,setting,value
TAAGTA,binding signal,[1],"1.21 fold enrichment (6-mer frequency, TF over GST control)"
same,binding signal,[2],"1.26 fold enrichment (6-mer frequency, TF over GST control)"
same,binding signal,[3],"1.28 fold enrichment (6-mer frequency, TF over GST control)"
same,binding signal,[4],"1.22 fold enrichment (6-mer frequency, TF over GST control)"
same,binding signal,[5],"1.24 fold enrichment (6-mer frequency, TF over GST control)"
same,binding signal,[6],"1.19 fold enrichment (6-mer frequency, TF over GST control)"
same,binding signal,[7],"1.16 fold enrichment (6-mer frequency, TF over GST control)"
same,binding signal,[8],"1.22 fold enrichment (6-mer frequency, TF over GST control)"
same,binding signal,[9],"1.22 fold enrichment (6-mer frequency, TF over GST control)"
same,binding signal,[10],"1.16 fold enrichment (6-mer frequency, TF over GST control)"
same,binding signal,[11],"1.18 fold enrichment (6-mer frequency, TF over GST control)"
same,binding signal,[12],"1.76 fold enrichment (6-mer frequency, TF over GST control)"
same,binding signal,[13],"1.25 fold enrichment (6-mer frequency, TF over GST control)"
same,binding signal,[14],"1.24 fold enrichment (6-mer frequency, TF over GST control)"
same,binding signal,[15],"1.18 fold enrichment (6-mer frequency, TF over GST control)"
same,binding signal,[16],"1.38 fold enrichment (6-mer frequency, TF over GST control)"
same,binding signal,[17],"1.36 fold enrichment (6-mer frequency, TF over GST control)"
same,binding signal,[18],"2.63 fold enrichment (6-mer frequency, TF over GST control)"
same,binding signal,[19],"1.29 fold enrichment (6-mer frequency, TF over GST control)"
